A word on the AC50: it is the concentration giving half of the maximal activity seen.

Consider seven compounds from PubChem BioAssay (EPA / NIEHS).

Experiment [1] can be described thus: APR_HepG2_CellCycleArrest_1hr: Apredica 1-hour HepG2 Assay for Cell Cycle Arrest (AID 2282666). To be noted: high-content imaging, actives raise or lower the signal. The gist of the method: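 Cell cycle arrest scored from nuclear DNA content (Hoechst 33342) using high-content imaging of fixed HepG2 cells after 1 h treatment across 0.39–200 uM, in duplicate. Gain or loss fitted relative to 0.5% DMSO.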

Experiment [2] in a line: APR_HepG2_CellLoss_1hr: Apredica 1-hour HepG2 Assay for Cell Loss (AID 2282668).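 Also: curves fitted both ways against DMSO so gain or loss of cells counts.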 To be noted: high-content imaging. The gist of the method:
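Cell number comes from high-content imaging of Hoechst-labelled nuclei in fixed HepG2 cells. Cells were exposed for 1 h to ten concentrations from 0.39 to 200 uM in 0.5% DMSO. Gain or loss was fitted against DMSO controls.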

Experiment [3] is described as follows: APR_HepG2_MicrotubuleCSK_1hr: Apredica 1-hour HepG2 Assay for Microtubule CSK Stabilty (AID 2282669). To be noted: HepG2 microtubule cytoskeleton imaging, actives raise or lower the signal. The gist of the method: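 Alpha-tubulin immunofluorescence, imaged by automated high-content microscopy with Hoechst nuclear segmentation, measured cytoskeletal change after 1 h dosing of HepG2 at 0.39–200 uM in 0.5% DMSO. Activity fitted in both directions relative to DMSO.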

A short description of experiment [4]: APR_HepG2_NuclearSize_1hr: Apredica 1-hour HepG2 Assay for Nuclear Size (AID 2282670). To be noted: high-content imaging, actives raise or lower the signal. The method in brief:
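Nuclear size measured by high-content imaging of Hoechst 33342 nuclear stain after formaldehyde fixation; human HepG2 line exposed 1 hr to compounds at 0.39–200 uM in 0.5% DMSO, with bidirectional curve fitting relative to DMSO.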

Experiment [5] can be described thus: APR_HepG2_MitoticArrest_1hr: Apredica 1-hour HepG2 Assay for Mitotic Arrest (AID 2282672). To be noted: high-content imaging, actives raise or lower the signal. The method in brief:
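Ten-point concentration series (0.39 to 200 uM, duplicates, 0.5% v/v DMSO) applied to human HepG2 liver cells for 1 hr. High-content imaging of phospho-histone H3 and Hoechst-stained nuclei after fixation and permeabilization; DMSO-normalised bidirectional fit.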

A short description of experiment [6]: APR_HepG2_P-H2AX_1hr: Apredica 1-hour HepG2 Assay for H2AX Phosphorylation (AID 2282673). The note with it: high-content imaging, actives raise or lower the signal. The gist of the method:
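Phospho-H2A.x immunofluorescence (1:200, FITC secondary) plus Hoechst nuclear stain, quantified by high-content imaging in HepG2 after 1 hr compound exposure. Ten concentrations, 0.39 to 200 uM, in duplicate with 0.5% DMSO; fit both directions against DMSO.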

The nature of experiment [7]: APR_HepG2_MitoMass_1hr: Apredica 1-hour HepG2 Assay for Mitochondrial Mass (AID 2282674). The note with it: high-content imaging, actives raise or lower the signal. The method in brief: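 Mitochondrial mass is taken from MitoTracker Red CMXRos (250 nM, 30 min, pre-fixation) fluorescence imaged at 20x in HepG2 cells. Exposure lasted 1 hr across ten concentrations, 0.39 to 200 uM, 0.5% DMSO; DMSO baseline, bidirectional fitting.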

The nature of experiment [8]: APR_HepG2_MitoMembPot_1hr: Apredica 1-hour HepG2 Assay for Mitochondrial Membrane Potential (AID 2282675). The note with it: imaging, actives raise or lower the signal. The method in brief: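 Mitochondrial membrane potential read as MitoTracker Red CMXRos intensity by automated imaging of fixed HepG2 cells. Dye at 250 nM for 30 min pre-fixation; compounds 0.39 to 200 uM for 1 hour, duplicate wells, 0.5% DMSO.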

A short description of experiment [9]: APR_HepG2_CellCycleArrest_24hr: Apredica 24-hour HepG2 Assay for Cell Cycle Arrest (AID 2282905).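 Also: cell cycle arrest scored as ratio of 2N to 4N nuclear DNA content.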 The note with it: imaging, actives raise or lower the signal. The method in brief:
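Step one: dose HepG2 with test compounds, 0.39–200 uM, 0.5% DMSO, 24 hr. Step two: fix, permeabilize, stain nuclei with Hoechst 33342. Step three: image six fields per well at 20x, quantify DNA content, fit bidirectionally relative to DMSO.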

The nature of experiment [10]: APR_HepG2_StressKinase_1hr: Apredica 1-hour HepG2 Assay for Stress Kinase (AID 2282906). To be noted: HepG2 stress kinase (phospho-c-Jun) imaging, actives raise or lower the signal. The gist of the method: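 High-content imaging of phospho-c-Jun immunostaining (with Hoechst nuclear identification) after a 1 h exposure of HepG2 cells to 10 concentrations from 0.39 to 200 uM, final DMSO 0.5%. Fitted bidirectionally against DMSO.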

The nature of experiment [11]: APR_HepG2_NuclearSize_24hr: Apredica 24-hour HepG2 Assay for Nuclear Size (AID 2282907). The note with it: high-content imaging, actives raise or lower the signal. The gist of the method:
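After fixation and permeabilization, 24-hr-treated HepG2 cells were stained with Hoechst 33342 and imaged on an ArrayScan (20x). Doses spanned 0.39–200 uM in duplicate. Nuclear diameter changes in either direction were fitted relative to 0.5% DMSO controls.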

Experiment [12] can be described thus: APR_HepG2_CellLoss_24hr: Apredica 24-hour HepG2 Assay for Cell Loss (AID 2282908).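 As to AC50: fit in both directions so a hit may be cell loss or gain.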 To be noted: high-content imaging. The gist of the method: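 Duplicate wells received compound at ten concentrations (0.39–200 uM; final DMSO 0.5% v/v). After fixation with formaldehyde, nuclei stained with Hoechst 33342 were imaged at 20x. Loss or gain of cell count was fitted relative to DMSO controls.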

The nature of experiment [13]: APR_HepG2_MicrotubuleCSK_24hr: Apredica 24-hour HepG2 Assay for Microtubule CSK Stabilty (AID 2282909). The note with it: HepG2 microtubule cytoskeleton imaging, actives raise or lower the signal. The method in brief: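 Microtubule stability is scored from tubulin immunofluorescence in fixed HepG2 cells imaged at 20x. Cells receive ten compound concentrations up to 200 uM for 24 h; taxol and DMSO serve as positive and negative controls.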

A short description of experiment [14]: APR_HepG2_MitoticArrest_24hr: Apredica 24-hour HepG2 Assay for Mitotic Arrest (AID 2282910). To be noted: high-content imaging, actives raise or lower the signal. The gist of the method:
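HepG2, 24 hr dosing, 0.39–200 uM, 0.5% DMSO final. Formaldehyde-fixed, Triton-permeabilised, anti-phospho-histone H3 plus Hoechst. ArrayScan imaging at 20x; bidirectional fit vs DMSO baseline.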

Experiment [15] can be described thus: APR_HepG2_MitoMembPot_24hr: Apredica 24-hour HepG2 Assay for Mitochondrial Membrane Potential (AID 2282911). The note with it: imaging, actives raise or lower the signal. The gist of the method: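 Mitochondrial membrane potential imaged via MitoTracker Red CMXRos (250 nM, 30 min pre-fixation) in fixed HepG2 cells with Hoechst nuclear identification. Ten concentrations 0.39–200 uM, 24 h treatment, 0.5% DMSO; CCCP as positive control.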

Experiment [16] is described as follows: APR_HepG2_MitoMass_24hr: Apredica 24-hour HepG2 Assay for Mitochondrial Mass (AID 2282912). To be noted: high-content imaging, actives raise or lower the signal. The gist of the method:
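Readout: fluorescence of MitoTracker Red CMXRos (250 nM, added 30 min pre-fixation) in fixed HepG2 cells imaged by HCS. Exposure lasted 24 hr at 0.39–200 uM; increases and decreases were both fitted relative to DMSO.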

Experiment [17] can be described thus: APR_HepG2_p53Act_24hr: Apredica 24-hour HepG2 Assay for p53 Activation (AID 2282913).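 Also: p53 protein immunofluorescence averaged per cell in HepG2 with Hoechst nuclei.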 The note with it: high-content imaging, actives raise or lower the signal. The gist of the method: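 Fluorescence imaging of formaldehyde-fixed HepG2 cells labelled for p53 and with Hoechst, 24 h after dosing (0.39–200 uM, duplicate wells, 0.5% v/v DMSO). Signal fitted in both directions relative to DMSO.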

Experiment [18] in a line: APR_HepG2_CellCycleArrest_72hr: Apredica 72-hour HepG2 Assay for Cell Cycle Arrest (AID 2282914). To be noted: high-content imaging, actives raise or lower the signal. The gist of the method: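 Read-out: nuclear DNA content from Hoechst 33342 high-content imaging (20x, six fields/well) after 3.7% formaldehyde fixation, fitted bidirectionally against DMSO. Treatment was 72 h in HepG2, ten concentrations 0.39–200 uM, duplicate, 0.5% DMSO.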

The nature of experiment [19]: APR_HepG2_CellLoss_72hr: Apredica 72-hour HepG2 Assay for Cell Loss (AID 2282915). The note with it: high-content imaging. The method in brief: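 HepG2 cells exposed 72 h to compound at 0.39–200 uM (10 concentrations, duplicate) in 0.5% DMSO. Fixed with 3.7% formaldehyde and Hoechst 33342-stained. Imaged at 20x; nuclear count gives cell number, fitted bidirectionally versus DMSO.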

Experiment [20] in a line: APR_HepG2_p53Act_1hr: Apredica 1-hour HepG2 Assay for p53 Activation (AID 2282671). To be noted: high-content imaging, actives raise or lower the signal. The gist of the method: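 After 1 h exposure (0.39–200 uM, 0.5% DMSO final, duplicates), fixed HepG2 cells were labelled with anti-p53 antibody plus Hoechst nuclear stain. Fluorescence quantified by automated 20x imaging; changes fitted in both directions against DMSO.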

Activity calls are given as the source filed them. The calls were made as follows: active = hit-call score of the fitted dose curve at least 0.9, where 1 is the maximum; inactive = score below 0.9.

As to `CCc1cccc(C)c1N(C(=O)CCl)C(C)COC` (centres undefined), the call in [1], in experiment [2], in [3], in [4], in [5] and in [6] was inactive. In addition, the compound was classed as inactive in experiment [7], in experiment [8], in [9], in experiment [10], in experiment [11] and in experiment [12]. Also, the result in experiment [13], in experiment [14], in [15], in experiment [16], in experiment [17] and in experiment [18] was inactive. The AC50 in [19] was 106 µM (active).
Take `CC(COc1ccc(Oc2ccccc2)cc1)Oc1ccccn1` (centres undefined): the compound was called inactive in experiment [1], in experiment [2], in experiment [3], in [7], in [10] and in experiment [11]. Further, the outcome in experiment [12], in [13], in [14], in experiment [16] and in experiment [17] was inactive. In addition, the AC50 was 66.9 µM (active) in [8]; 77 µM (active) in experiment [9]; 65.7 µM (active) in [15]; 87 µM (active) in experiment [18]; 49.2 µM (active) in experiment [19].
Regarding `FC(F)C(F)(F)OCC(Cn1cncn1)c1ccc(Cl)cc1Cl` (centres undefined), the result in experiment [1], in experiment [2], in [3], in experiment [4], in experiment [5] and in experiment [6] was inactive. Further, the call in [7], in [8], in experiment [9], in experiment [10], in experiment [11] and in experiment [14] was inactive. Further, the compound was called inactive in experiment [15], in experiment [16] and in experiment [17]. Moreover, the AC50 in experiment [12] was 48.7 µM (active); in [13], 103 µM (active); in experiment [18], 75.8 µM (active); in [19], 99.9 µM (active).
Take `CCNc1nc(Cl)nc(NC(C)(C)C#N)n1`: the compound was called inactive in experiment [1], in experiment [2], in experiment [3], in [20], in experiment [8] and in experiment [9]. The compound was called inactive in [10], in experiment [11], in experiment [12], in experiment [13], in experiment [14] and in experiment [15]. Further, the compound was called inactive in [16], in experiment [17], in [18] and in experiment [19].
`CON=C(C(=O)OC)c1ccccc1CON=C(C)c1cccc(C(F)(F)F)c1`: the compound was called inactive in [1], in [2], in experiment [3], in experiment [20], in experiment [5] and in experiment [6]. For the same compound, the result in experiment [7], in experiment [8], in experiment [9], in experiment [10], in [11] and in experiment [12] was inactive. The outcome in experiment [13], in experiment [14], in experiment [16], in experiment [17] and in experiment [18] was inactive. Moreover, the AC50 is 1.07 µM (active) in experiment [15] and 3.36 µM (active) in [19].
Turning to `CNC(=O)ON=C(C)SC`, the outcome in experiment [1], in experiment [2], in [3], in experiment [4], in experiment [5] and in experiment [6] was inactive. Also, the compound was classed as inactive in experiment [7], in [8], in experiment [9], in experiment [10], in experiment [11] and in experiment [12]. The compound was classed as inactive in [13], in [14], in experiment [15], in experiment [16], in experiment [17] and in experiment [18]. Further, in [19], the compound was classed as inactive.
On to `O=[N+]([O-])c1cc(C(F)(F)F)c(Cl)c([N+](=O)[O-])c1Nc1ncc(C(F)(F)F)cc1Cl`, for which the compound was classed as inactive in [1], in experiment [3], in experiment [5], in experiment [11], in [14] and in [15]. Further, the outcome in [16] was inactive. In addition, the AC50 in experiment [2] is 94.8 µM (active); in [7] it was 103 µM (active); in experiment [8], 15 µM (active); in experiment [9] it was 1.37 µM (active); in experiment [10], 9.87 µM (active); in [12] it was 49.5 µM (active). The concentration at half-maximal activity (AC50) in experiment [13] is 1.14 µM (active); in [18], 0.676 µM (active); in experiment [19] it was 1.33 µM (active).
